Assay results from PubChem BioAssay (NCATS).
Inconclusive results are not listed. Activity calls are given as the source filed them. Calls come from the whole dose curve; as a rule, active = well fitted curve in the direction sought with a large enough effect; inconclusive = small, poorly fitted or top-dose-only effect, or another doubt; inactive = no such curve, though single readings can be large; an effect the other way counts as inactive or inconclusive.

Experiments:
NIH3T3 = experiment: qHTS assay to identify novel small-molecules to repurpose for Merkel cell carcinoma treatment (AID 1296009); details: MCC and control cell lines, CellTiter-Glo viability, 72 h; at 44.8 µM (top of the series) unless noted; note: nearly all actives have a fitted effect of over 60% in size
Summary of the method: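 Dose-response viability screen; 72 hr exposure at 37 degree celsius; CellTiter-Glo added, 10 min room temperature, luminescence read; RLUs scaled between no-cell and DMSO wells.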

C33A = experiment: Primary qHTS to identify gynecologic anti-cancer compounds using libraries of approved drugs and bioactive compounds (AID 1345084); details: Gynecologic cancer cell panel viability, ATPlite luminescence, 48 h; series mostly up to 57.5 µM; note: nearly all actives have a fitted effect of over 55% in size
Summary of the method: (§1)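 Cells, 1,000 per well, were allowed to settle for 16 h at 37 C before compound addition. Five concentrations were tested for 48 h, and viability was read by ATPlite luminescence after 15 min at room temperature.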

Es-2 = experiment: as above; details: Gynecologic cancer cell panel viability, ATPlite luminescence, 48 h; series mostly up to 57.5 µM
Summary of the method: as §1

HeLa = experiment: as above; details: Gynecologic cancer cell panel viability, ATPlite luminescence, 48 h; series mostly up to 57.5 µM
Summary of the method: as §1

Hek293T = experiment: as above; details: Gynecologic cancer cell panel viability, ATPlite luminescence, 48 h, control line for the selectivity index; series mostly up to 57.5 µM
Summary of the method: as §1

JEG-3 = experiment: as above; details: Gynecologic cancer cell panel viability, ATPlite luminescence, 48 h; series mostly up to 57.5 µM
Summary of the method: as §1

OV90 = experiment: as above; details: Gynecologic cancer cell panel viability, ATPlite luminescence, 48 h; series mostly up to 57.5 µM
Summary of the method: as §1

PA-1 = experiment: as above; details: Gynecologic cancer cell panel viability, ATPlite luminescence, 48 h; series mostly up to 57.5 µM
Summary of the method: as §1

SKOV3 = experiment: as above; details: Gynecologic cancer cell panel viability, ATPlite luminescence, 48 h; series mostly up to 57.5 µM
Summary of the method: as §1

Tov-21-G = experiment: as above; details: Gynecologic cancer cell panel viability, ATPlite luminescence, 48 h; series mostly up to 57.5 µM
Summary of the method: as §1

Tov112D = experiment: as above; details: Gynecologic cancer cell panel viability, ATPlite luminescence, 48 h; series mostly up to 57.5 µM
Summary of the method: as §1

CASKI = experiment: as above; details: Gynecologic cancer cell panel viability, ATPlite luminescence, 48 h; series mostly up to 57.5 µM
Summary of the method: as §1

CAOV3 = experiment: as above; details: Gynecologic cancer cell panel viability, ATPlite luminescence, 48 h; series mostly up to 57.5 µM
Summary of the method: as §1

Measured: Potency

CC(NC(=O)CC(=O)O)C(=O)Nc1ccccc1C(N)=O (stereo not given)
not listed: CASKI | CAOV3
inactive: all other assays above

CC(=O)O[C@@H]1[C@@H](O)[C@H](C)O[C@@H](O[C@H]2[C@@H]3C=CO[C@@H](O[C@@H]4O[C@H](CO)[C@@H](O)[C@H](O)[C@H]4OC(C)=O)[C@@H]3[C@@]3(CO)O[C@@H]23)[C@@H]1OC(=O)/C=C/c1ccc(O)cc1
inactive: NIH3T3 inactive [at 17.4 µM] | C33A | CASKI | Es-2 | HeLa | Hek293T | JEG-3 | OV90 | PA-1 | SKOV3 | Tov-21-G | Tov112D

CC1(C)C[C@@H]2[C@H](C1)[C@@]1(C)C[C@]13C(O)OC[C@]3(O)[C@H]2O (stereo not given in full)
not listed: CAOV3
inactive: all other assays above

C=C(C(=O)O)[C@@H]1CC[C@@]2(C)CCC[C@@](C)(O)[C@@H]2C1
not listed: NIH3T3
inactive: all other assays above

CC1(C)C(=O)CCC2(C)C1C(O)C=C1COC(=O)C12O (stereo not given)
not listed: NIH3T3
inactive: all other assays above

CC(CC12CCCN1C(=O)C1CCCN1C2=O)OC(N)=O (stereo not given)
not listed: NIH3T3
inactive: all other assays above

COC(=O)[C@]1(Cc2ccc(O)c(CC=C(C)C)c2)OC(=O)C(O)=C1c1ccc(O)cc1
not listed: NIH3T3
inactive: all other assays above

CCc1cccc2c3c([nH]c12)[C@@](CC)(CC(=O)O)OCC3
not listed: NIH3T3
inactive: all other assays above

COc1ccc(-n2c(SCC#N)nc3sc4c(c3c2=O)CCCC4)cc1
not listed: NIH3T3
inactive: all other assays above

CC1(C)C(=O)N2c3ccccc3C(O)(CC(C(=O)O)n3cnc4ccccc4c3=O)C2N1O (stereo not given)
not listed: NIH3T3
inactive: all other assays above

C=CC1(C)CC2CCC3C(C)(C(=O)O)CCCC3(C)C2=CC1=O (stereo not given)
not listed: NIH3T3
inactive: all other assays above

CC(=O)O[C@H]1[C@H](OC(=O)C(C)C)[C@]2(C)OC3(CC[C@]2(C)[C@H]2CCC[C@]4(CO4)[C@]12C)COC(=O)C3 (stereo not given in full)
not listed: NIH3T3
inactive: all other assays above

O=C(OCC1=CC(Cl)C(O)C(OC(=O)c2ccccc2)C1O)c1ccccc1 (stereo not given)
not listed: NIH3T3
inactive: all other assays above
